Compound activity (PubChem)
Most compounds without a hit are left out; they make up all but 2.2% or so of the library.
LGR2 antag – Drosophila LGR2 receptor signaling inhibition; AID 720647; 380,000 compounds, 0.35% hits; HEK293 LGR2, CRE-luciferase, bursicon-stimulated, 4 h; inhibition, % at 9.99 µM;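 active = drop in luminescence signal, shown as inhibition above about 50% in the replicate tests, limit read from the data, passing the limit was not always enough; inconclusive = probably only some replicates passing the limit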;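 also: agonist challenge used bursicon conditioned medium at about half maximal strength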
LMP1 NFkB inh – reduces LMP1-driven NF-kappaB luciferase signal | LMP1-induced NF-kappaB luciferase reporter cells, luminescence | inhibition, % at 12.5 µM | 350,000 compounds, 0.69% hits | AID 504558; in the data active = inhibition above about 41%; inconclusive = no clear call, values can overlap the other calls;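 also: 0% = neutral control wells and 100% = reference inhibitor control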
PGC1a acetyl inh – PGC1a acetylation modulation, inhibitor mode; U2OS PGC1a acetylation, AlphaScreen anti-acetyl-lysine; with virally co-expressed GCN5 acetyltransferase; inhibition, % at 15.6 µM; 350,000 compounds, 0.17% hits; AID 651687;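 active = every replicate shows inhibition of at least 40%; inconclusive = mean inhibition at least 40% but some replicate below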;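 also: 0% = neutral control wells and 100% = positive control wells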
EWS-Fli inh – inhibitors of EWS/Fli oncoprotein transcriptional activity; inhibition, % at 12.6 µM; 350,000 compounds, 0.67% hits; A673 NR0B1-luciferase reporter, viability-normalised;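 active = mean inhibition of at least 50% after viability correction, with every replicate also passing that limit; inconclusive = mean reaches 50% but only one of two replicates passes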;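 also: firefly luciferase signal divided by Alamar Blue viability fluorescence both relative to DMSO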
MITF TRPM1 inh – inhibitors of MITF-driven TRPM1 promoter in melanoma cells. SK-MEL-5 TRPM1 promoter luciferase, 24 h. inhibition, % at 12.5 µM. 330,000 compounds, 0.83% hits. AID 488899;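 active = mean inhibition across replicates of 60% or more, whatever share of single replicates reaches that level; inconclusive = some that reach 60%, reason not given; inactive = mean inhibition across replicates below 60%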
PAX8 inh HTS – inhibitors of PAX8 transcriptional activity in RMG-I cells; RMG-I TPO-luciferase reporter, SteadyGlo, 24 h; AID 652154; inhibition, % at 12.6 µM; 360,000 compounds, 1.2% hits;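 active = mean replicate inhibition at least 60% with every replicate also reaching 60%; inconclusive = only one of the two criteria is met; inactive = mean below 60% and not all replicates reaching 60%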;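 also: luciferase light reporting Pax8 driven TPO promoter activity; plate controls were median of neutral control wells for no effect and mitoxantrone controls for full effect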
Starred values were filed as active, the others as inactive; ? = inconclusive; . = no result given.

SMILES | LGR2 antag | LMP1 NFkB inh | PGC1a acetyl inh | EWS-Fli inh | MITF TRPM1 inh | PAX8 inh HTS
COc1cccc(S(=O)(=O)N(C)C[C@H]2OCc3ccccc3-c3c(n(C)c4ccccc34)C(=O)N([C@@H](C)CO)C[C@H]2C)c1 | 27 | . | -15 | 25 | . | 86*
CCCC(=O)Nc1ccc2c(c1)OC[C@H](C)N(CCC)C[C@@H](C)[C@H](OC)CN(C)C2=O | -14 | . | 13 | -5 | . | -7
O=[N+]([O-])c1ccc(C=CC=Cc2ccccc2)cc1 | -78 | -33 | -6 | -63 | . | -193
Cc1ccccc1S(=O)(=O)N1CC(=O)N2[C@H](CO)[C@H](c3ccc(C#CCC(C)C)cc3)[C@H]2C1 | 11 | . | 0 | -1 | . | 66*
CO[C@H]1O[C@H](CO)[C@@H](OC(=O)Nc2ccc3c(c2)OCO3)[C@H](OC(=O)Nc2ccccc2)[C@H]1OC(=O)Nc1ccccc1 | . | . | -5 | -2 | . | 25
COc1ccc2c(c1)C(=O)N1[C@H]3c4cc(C)ccc4OC[C@@H]3[C@H](c3ccccc3)[C@]1(C)C(=O)N2 | 3 | 38 | 7 | 64* | 28 | 23
C[C@H](CO)N1C[C@H](C)[C@@H](CN(C)Cc2ccccc2C(=O)O)Oc2ncc(C#CC3CC3)cc2C1=O | -2 | . | 6 | -9 | . | .
CO[C@@H]1CN(C)C(=O)c2cc(NC(=O)C3CCC3)ccc2OC[C@H](C)N(C)C[C@H]1C | -11 | . | 6 | 0 | . | -5
COc1cc2c(c(OC)c1OC)-c1ccc(SC)c(=O)cc1C(NC=O)CC2 (configuration not stated) | 20 | 3 | 13 | 62* | 64* | 100*
CCOc1ccc(/C=C/[N+](=O)[O-])c2ccccc12 | . | 75* | -38 | . | 84* | .
COc1ccc(S(=O)(=O)N(C)C[C@H]2OCCCC[C@H](C)Oc3ccc(NC(=O)CCCN(C)C)cc3C(=O)N([C@@H](C)CO)C[C@H]2C)cc1 | -4 | . | -5 | -27 | . | 19
C[C@H]1CN([C@@H](C)CO)C(=O)Cc2cc(NC(=O)Cc3cn(C)c4ccccc34)ccc2O[C@@H]1CN(C)C(=O)NC1CCCCC1 | 12 | . | -6 | 0 | . | 3
COc1cc(C2c3cc4c(cc3OC(NCCc3ccccc3)C2C)OCO4)cc(OC)c1OC (configuration not stated) | -20 | 8 | -20 | 54* | 34 | 44
O=C(C[C@H]1CC[C@H]2[C@@H](COC[C@@H](O)CN2Cc2ccc(Oc3ccccc3)cc2)O1)Nc1nccs1 | 9 | . | 2 | 28 | . | 33
O=C(Nc1ccc(OC(F)(F)F)cc1)c1[nH]ncc1[N+](=O)[O-] | -52 | -10 | -8 | -39 | 70* | -34
CCNC(=O)C[C@H]1CC[C@H]2[C@@H](COC[C@@H](O)CN2C(=O)Nc2c(C)noc2C)O1 | 0 | . | -6 | -1 | . | -14
C[C@@H]1CCCCO[C@H](CN(C)CC2CCCCC2)[C@H](C)CN([C@H](C)CO)C(=O)c2cc(NC(=O)Nc3ccc(C(F)(F)F)cc3)ccc2O1 | . | . | -10 | 75* | . | 9
COc1ccc2c3c([nH]c2c1)[C@H](CO)N(C(C)=O)CC31CCN(S(=O)(=O)c2cccs2)CC1 | -3 | . | 2 | -2 | . | .
C[C@@H]1CN([C@H](C)CO)C(=O)c2cc(NC(=O)Nc3cccc4ccccc34)ccc2O[C@@H](C)CCCCO[C@H]1CN(C)Cc1ccc2c(c1)OCO2 | 4 | . | 5 | ? | . | 69*
COc1ccc(C(=O)/C=C/C(=O)N(CC(=O)NC2CCCCC2)Cc2cccs2)c(O)c1 | . | 59* | 3 | 64* | 105* | 60
CC(=O)c1ccc(N2CCN(c3ccc(S(=O)(=O)NCCCN(C)C)cc3[N+](=O)[O-])CC2)cc1 | 4 | -14 | -95 | 38 | 4 | 15
C[C@H](CO)N1C[C@H](C)[C@@H](CN(C)C)Oc2ccc(NC(=O)NC3CCCCC3)cc2CC1=O | 7 | . | -16 | 6 | . | 5
C[C@@H]1CCCCO[C@H](CN(C)C(=O)c2ccccc2)[C@@H](C)CN([C@H](C)CO)C(=O)c2cc(NS(C)(=O)=O)ccc2O1 | 6 | . | 0 | -9 | . | -6
C[C@H]1CN([C@@H](C)CO)C(=O)c2cccc(NC(=O)Nc3cccc4ccccc34)c2O[C@H]1CN(C)S(=O)(=O)c1cn(C)cn1 | -18 | . | 9 | -12 | . | .
CCOc1ccc(-c2cnc3ccccc3n2)cc1 | 90* | ? | 2 | 77* | 43 | 32
SMILES | LGR2 antag | LMP1 NFkB inh | PGC1a acetyl inh | EWS-Fli inh | MITF TRPM1 inh | PAX8 inh HTS
Cc1ccc(CNC(=O)c2ccc([N+](=O)[O-])o2)cc1 | . | -33 | -16 | . | 51 | 17
CN(C)CC(=O)N[C@@H]1C=C[C@H](CC(=O)O)O[C@H]1CO | 0 | . | . | -8 | . | .
CC1=CCC2C(=O)N(c3cccc(C(=O)Nc4ccc(Cl)cc4)c3)C(=O)C2C1 (configuration not stated) | -8 | 3 | -6 | . | 0 | 1
COc1cccc(/C=C2/Sc3ccc(C(=O)NCCN4CCCC4)cc3NC2=O)c1 | -8 | -12 | -12 | 17 | 85* | 22
COc1ccc(S(=O)(=O)Nc2ccc3c(c2)CC(=O)N([C@@H](C)CO)C[C@H](C)[C@H](CN(C)Cc2ccncc2)O3)cc1 | 1 | . | 5 | -1 | . | -11
CCCNC(=O)N1CC2(C1)[C@H](c1ccccc1)[C@@H](CO)N2CC1CC1 | 20 | . | . | -4 | . | .
CCC(=O)N(C)C[C@H]1[C@@H](c2ccc(-c3cccnc3)cc2)[C@@H](CO)N1C(C)=O | -2 | . | . | . | . | .
CC(C)CC(=O)/C(=C/c1ccc(N(C)C)cc1)n1cncn1 | -1 | 4 | -1 | -1 | 11 | -6
O=C(C[C@H]1C=C[C@@H](NC(=O)Nc2ccc(F)cc2)[C@H](CO)O1)NCc1ccccn1 | -3 | . | -8 | -1 | . | 9
S=C1SCN(Cc2ccccc2)CN1Cc1ccccc1 | 14 | 33 | -6 | 17 | 5 | 25
NCC[C@H]1CC[C@H](NS(=O)(=O)Cc2ccccc2)[C@H](CO)O1 | 13 | . | -12 | -1 | . | 1
CCCCC(CC)CN=C(N)NC(N)=NCCCCCCN=C(N)NC(N)=NCC(CC)CCCC (configuration not stated) | . | 12 | -1 | . | 110* | .
C=C1C(=O)[C@]23C[C@H]1CCC2[C@@]1(C)C(C[C@@H]3O)[C@](C)(C(=O)OC)CC[C@@H]1OC(C)=O (some centres not stated) | 92* | . | 103* | 53* | . | 108*
O=C(Nc1ccccc1)c1cc(C2CCCN(C(=O)C3CC3)C2)on1 (configuration not stated) | 84* | . | . | 50 | . | -5
Cc1ccc(Cn2cc(SCC(=O)Nc3nccs3)c3ccccc32)cc1 | -19 | -27 | . | -51 | . | -73
COc1cc2cc(C(=O)Nc3ccc4c(c3)OCCO4)[nH]c2cc1OC | 23 | 45* | 3 | . | 14 | -31
C[C@@H]1CN([C@H](C)CO)C(=O)c2cc(N(C)C)ccc2O[C@@H]1CN(C)Cc1ccc(C(=O)Nc2ccccc2N)cc1 | . | . | 7 | 74* | . | 50
COc1ccc(S(=O)(=O)N(C)C[C@@H]2Oc3ccc(NC(=O)NC4CCCCC4)cc3C(=O)N([C@@H](C)CO)C[C@H]2C)cc1 | 15 | . | 5 | -1 | . | .
CC(=O)Nc1ccc(-c2ccnc3c2CC(C)(C(=O)NCc2ccco2)O3)cc1 (configuration not stated) | 10 | . | 3 | 54* | . | 40
